# Results published in the supplement of paper PMC11219838.
# Unmarked numbers belong to inactive results.
# Columns and labels:
# Conditions in all cases: 60 µM; 5 days; temperature: 20 °C
# [1] = tested on: Meloidogyne hapla J2; assay: proportion of mobile M. hapla J2 relative to DMSO control (fraction of DMSO control); higher = more viable, less nematicidal, active = 0.7 or less
# Outline: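 Two biological replicates were run and averaged, each on 96-well plates in which about 25 M. hapla J2 sat in distilled water per well. Compound was pinned in to give 60 µM final and 0.6% v/v DMSO, and the sealed plates were shaken at 200 rpm and 20 °C for 5 days before 2 µL 1 M NaOH was added. Mobility was scored microscopically and divided by the mean from the plate's DMSO-only wells, of which there were eight.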
# [2] = tested on: Caenorhabditis elegans dauer (daf-2(e1370)); assay: proportion of mobile C. elegans dauer larvae relative to DMSO control (fraction of DMSO control); higher = more viable, less nematicidal, active = 0.63 or less; extreme values may be limits of the assay
# Outline: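 Synchronized C. elegans larvae were kept for 48 h at 25 °C on MYOB plates seeded with E. coli OP50 to induce dauer formation, and roughly 20 dauers were transferred into each well of a 96-well plate containing liquid NGM. Compound was pinned in to a final concentration of 60 µM with 0.6% v/v DMSO, and the sealed plates were shaken at 200 rpm for 5 days at 20 °C. The fraction of mobile worms was scored under a dissection microscope against DMSO-only wells and averaged across two biological replicates.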
# [3] = tested on: Ditylenchus dipsaci; assay: proportion of mobile D. dipsaci (mixed stage) relative to DMSO control (fraction of DMSO control); higher = more viable, less nematicidal, active = 0.86 or less; extreme values may be limits of the assay
# Outline: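 The worms, D. dipsaci raised on pea plants in Gamborg B-5 agar, were recovered through a filter funnel into water. Each well of a 96-well plate then held about 20 of them in distilled water plus pinned compound at 60 µM final (0.6% v/v DMSO), and the sealed plates were shaken at 200 rpm at 20 °C for 5 days. Following addition of 2 µL 1 M NaOH, mobile worms were counted by microscopy, and mobility was expressed against DMSO controls as the average of two biological replicates.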
SMILES,proportion of mobile M. hapla J2 [1],proportion of mobile C. elegans dauer larvae [2],proportion of mobile D. dipsaci [3]
Cc1ccc(-c2noc(-c3ccc(Cl)cc3)n2)cc1,1.03,1,1
Brc1ccccc1-c1nc(-c2ccc3c(c2)OCO3)no1,1.04,1,1
CNC(=O)c1ccccc1-c1nc(-c2ccc(Cl)cc2)no1,0.985,1,1
O=C(CSc1nnc(-c2ccc(Br)cc2)o1)NC1CCCC1,0.944,1,1
CCCCC(=O)Nc1ccccc1-c1nc(-c2ccccn2)no1,1.06,1,1
CC(Oc1ccc(Br)cc1)c1nc(-c2ccncc2)no1 (centres undefined),0.719,0 (active),1
O=C(c1ccccc1-c1nc(-c2ccccc2)no1)N1CCCCC1,1.06,1,1
Cc1ccc(OCc2nc(-c3cccnc3)no2)cc1C,1.02,1,1
Brc1ccc(CSc2nnc(-c3ccco3)o2)cc1,0.995,1,1
Brc1ccc(-c2noc(-c3cccs3)n2)o1,0.7 (active),0.5 (active),1
CC(C)CCC(=O)Nc1ccccc1-c1nc(-c2ccncc2)no1,0.977,1,1
CC(C)C(=O)Nc1ccccc1-c1nc(-c2cccnc2)no1,0.935,1,1
Cn1c(SCc2nc(-c3ccc(Br)cc3)no2)nnc1-c1ccco1,0.835,1,1
